# Bioassay records deposited in PubChem by several laboratories.
# Sampled rows, rich in hits. Any-hit rate of the full collection: about 4%.
# Anthrax LF prot: inhibitors of Bacillus anthracis lethal factor protease; multiplex microsphere protease cleavage assay, LF; inhibition, % at 10 µM; P15917; AID 588501; 360,000 compounds, 0.12% hits; further: plate controls were buffer without enzyme for full effect and enzyme alone for no effect
# MazF activator: activators of E. coli MazEF toxin-antitoxin RNase. P0AE70. FAM/BHQ RNA-DNA oligo cleavage fluorescence, 5 h. activation, % at 20 µM. 350,000 compounds, 0.32% hits. AID 504720; in the data active means activation above about 50%
# VHR inh abs: DUSP3 (human) phosphatase inhibition. P51452. AID 1654. inhibition, % at 13.3 µM. 290,000 compounds, 0.52% hits. recombinant VHR phosphatase, pNPP absorbance; in the data active means inhibition above about 50%
# Bead autofluor: flagged as autofluorescent in microsphere protease counterscreen; compound autofluorescence counterscreen, microsphere flow cytometry; hits give high values; fluorescence intensity (concentration not given with the values); 360,000 compounds, 3.1% hits; AID 624483; in the data active means fluorescence intensity above about 16000; inconclusive means no clear call, values can overlap the other calls
# BoNT-A LC inh2: blocks Botulinum neurotoxin A light chain protease; multiplex microsphere protease substrate cleavage, flow cytometry; inhibition, % at 10 µM; 360,000 compounds, 0.17% hits; further: plate controls were buffer without enzyme for full effect and enzyme alone for no effect
# BoNT F protease: blocks Botulinum neurotoxin F light chain protease; Multiplex microsphere protease cleavage assay, flow cytometry; inhibition, % at 10 µM; 360,000 compounds, 0.22% hits; in the data active means inhibition above about 35%, passing the limit was not always enough; inconclusive means no clear call, values can overlap the other calls; further: plate controls were buffer without enzyme for full effect and enzyme alone for no effect
# Active calls of the source: *; ? = inconclusive; . = not tested or not shown. Unless noted, no stated cut-off is given here; in the data, active means inhibition above about 30%; inconclusive means no clear call, values can overlap the other calls; inactive means below that.
SMILES,Anthrax LF prot,MazF activator,VHR inh abs,Bead autofluor,BoNT-A LC inh2,BoNT F protease
CCCC1C(C(=O)OCC)=C(C)NC(C)=C1C(=O)OCC,-1,13,19,5086,0,-24
CC(C)[C@H](NC(=O)NCCc1ccc(Cl)cc1)C(=O)O,-3,-1,26,17382*,?,-8
CCC(CO)NCc1ccc(OC2CCCC2)cc1 (centres undefined),-1,7,4,23277*,-3,-10
CC(=O)CCc1oc2ccc(C)cc2c1-c1ccc(C)o1,-7,13,35,6290,-2,-9
CCCCSc1nc2c(c(=O)[nH]1)CCC2,1,0,24,5641,1,-6
COc1ccc2nc3cc(Cl)ccc3c(C#N)c2c1,13,142*,16,4310,18,-2
CCOC(=O)c1c(C)c(P(=S)(N2CCOCC2)N2CCOCC2)n(C)c1C,-4,3,19,3196,1,-4
O=C(NCCCN1CCCC1=O)c1nnc(Cc2c(F)cccc2Cl)o1,0,-2,13,22538*,?,-1
CCOC(=O)c1c(C)c(C(=O)N2CCN(c3ccccc3)CC2)c(C)n1C,-1,-2,8,2143,0,2
COc1ccc(C(=O)NC(=S)NCc2ccc(-c3nc4ccccc4o3)cc2)cc1OC,1,-16,13,21219*,?,-5
O=C1C2C3C=CC(C3=C3CCCCC3)C2C(=O)N1c1ccccc1 (centres undefined),2,-1,-2,2869,0,-4
Cc1cccc(N2C(=O)CC(N(C(=O)c3ccco3)c3cccc(C)c3)C2=O)c1 (centres undefined),0,-3,4,17561*,?,-7
O=S(=O)(c1ccc2ccccc2c1)N1CCN(C2CCN(Cc3ccccc3)CC2)CC1,0,2,42,23769*,-1,0
O=C(CN1CCC(C(=O)c2ccc(F)cc2)CC1)Nc1ccccc1,0,-1,26,19525*,1,-1
Fc1ccc(CNc2ccc(CNc3ncn[nH]3)cc2)cc1,-4,5,-3,21380*,6,4
CSc1nc(-c2ccc(N(C)C)cc2)c(C#N)c(=O)n1C,0,136*,12,4391,1,-6
CCN(CC)c1cc(C(F)(F)F)nc(-c2ccccn2)n1,7,0,29,8722,2,12
COc1cccc(-c2csc(N3CCN(Cc4ccccc4)CC3)n2)c1,-3,2,6,24520*,-3,-9
Cc1ccc2nc(N/N=C/c3ccccc3C#N)nc(-c3ccccc3)c2c1,-3,17,4,17384*,-2,-5
COc1cccc(C(=O)Cn2c(N3CCCCC3)nc3c2c(=O)n(C)c(=O)n3C)c1,-3,12,13,15156,3,3
O=C(O)CSCc1cnn(-c2ccccc2)c1-n1cccc1,1,-3,8,10818,0,-5
Cc1cc(C)n(-c2nc3ccccc3nc2N2CCCCCC2)n1,13,-5,-5,3565,16,11
CCn1c(CCNC(=O)c2cccs2)nnc1SCC(=O)Nc1ccc(Cl)cc1,-4,-1,13,22204*,?,4
COc1ccc(NC(=O)c2cccc(OC(F)F)c2)cc1Cl,-6,10,23,23117*,?,-4
Cc1nc2nc(-c3cccnc3)[nH]n2c(=O)c1Cc1ccccc1,0,2,12,20663*,2,3
SMILES,Anthrax LF prot,MazF activator,VHR inh abs,Bead autofluor,BoNT-A LC inh2,BoNT F protease
CC(C)(O)[C@@H]1Cc2c(ccc3ccc(=O)oc23)O1,-4,-1,-26,3557,0,-4
O=C1CN(C(=O)c2ccccc2Cl)c2ccccc2N1,3,5,31,2983,2,44*
Cc1ccc(OCC(=O)N/N=C2\CCOc3c(C)cccc32)cc1,0,4,16,22762*,2,-1
O=C(CSc1nc2ccccc2n1Cc1ccc(Cl)cc1)N/N=C/c1ccc(C(=O)O)cc1,-2,-20,37,4687,-2,0
COCCCNC(=O)CSc1nc2cc3c(cc2c(=O)n1CCCC(=O)NCc1ccc(OC)cc1)OCO3,-6,-6,-6,4512,-1,-10
O=C1CSC(c2cn(-c3ccccc3)nc2-c2cc3ccccc3oc2=O)N1Cc1ccco1 (centres undefined),-1,-1,26,23471*,?,-5
O=C(NC(=S)Nc1ccc2c(c1)OCCO2)c1ccccc1,-3,7,32,25451*,?,-7
COc1ccc(C(=O)O)cc1S(=O)(=O)N(CCc1ccccc1)Cc1ccccc1,-3,-1,2,4600,0,3
Cc1ccc(-n2c(SCC(=O)OC(C)C)nnc2-c2ccccn2)cc1,-4,0,17,4009,0,4
Cc1ccc(NC(=O)CSCc2ccc(F)cc2)cc1,1,2,2,2114,0,0
CCn1c(CNC(=O)c2ccco2)nnc1SCC(=O)Nc1ccc(Br)cc1F,-5,10,0,20415*,5,8
COC(=O)C1=C(C)NC(=O)CC1c1ccc(F)c(Br)c1 (centres undefined),-1,7,4,23452*,?,1
CC(Oc1ccccc1F)C(=O)NNC(=O)c1ccc(-n2cncn2)c([N+](=O)[O-])c1 (centres undefined),-2,0,.,5961,-3,5
Cc1nc2scc(-c3cccs3)c2c(=O)[nH]1,-1,1,55*,25937*,-4,-7
Cc1ccc(C(=O)NN2C(=O)/C(=C/c3cn(C)c4ccccc34)SC2=S)cc1,26,-41,8,2904,43*,23
Cc1cc2c(n1-c1ccc(Br)cc1)CC(C)(C)CC2=O,-2,5,16,16349*,0,0
CCOC(=O)c1nnn2c1nc(SCC(C)=O)c1ccccc12,-3,3,13,5684,0,-5
CCOC(=O)CN1C(c2ccc(O)cc2)Nc2ccc(Br)cc2C1c1ccccc1 (centres undefined),-2,4,-18,1946,-1,-20
CCNC(=S)NNC(=O)c1cc(C2CC2)nc2ccccc12,0,10,27,22689*,-2,2
Cc1cc(NS(=O)(=O)c2ccc(NC(=O)COc3ccccc3C(C)C)cc2)no1,-13,-12,15,4414,0,-10
O=C(c1ccc2c(c1)OCCO2)C1CCN(S(=O)(=O)c2ccccc2F)CC1,-7,0,19,23887*,?,-1
c1nc(N2CCOCC2)c2c3c(sc2n1)CCCC3,-1,5,5,23015*,0,-2
CCCOc1cc(C)c(S(=O)(=O)NCCOC)cc1C,-1,4,13,21763*,-7,-7
CCC(C(=O)NC1CCCC1)N(C(=O)Cn1nnc(-c2ccc(C)o2)n1)c1ccccc1OC (centres undefined),-2,-2,11,3107,-4,-1
CC1(C)C2CC=C(CN3CCOCC3)C1C2 (centres undefined),-1,5,6,22704*,1,1
